We go through 49 compounds from PubChem BioAssay AID1672 (Johns Hopkins Ion Channel Center, 2009).

The structures appear in SMILES notation. Out of some 310,000 compounds screened, about 2,600 (0.84%) were called active. Only a selection was taken, and actives are over-represented in it overall. A number with no mark means an inactive call.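 Rule for the calls: active = fluorescence ratio B-score at or below minus 3 SD of library scores, with starting-brightness B-score within 2 SD (cut at about -4.2 in these data); inactive = the rest.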

In the assay the target is Inward rectifier potassium channel 2 (Mus musculus) (UniProt P35561). Kind of assay: inhibitors of mouse Kir2.1 inward-rectifier potassium channel (AID 1672).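 Note: channel flux triggered by added potassium and thallium sulfate stimulus; B-score of peak minus minimum fluorescence over baseline after thallium stimulus; more negative B-score means stronger Kir2.1 block with less thallium influx.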 The settings on record: HEK293-Kir2.1, FluxOR thallium flux fluorescence; at 10 µM; stronger effect = lower value.
Sequence of Inward rectifier potassium channel 2 (Mus musculus) (P35561 whole entry, looked up): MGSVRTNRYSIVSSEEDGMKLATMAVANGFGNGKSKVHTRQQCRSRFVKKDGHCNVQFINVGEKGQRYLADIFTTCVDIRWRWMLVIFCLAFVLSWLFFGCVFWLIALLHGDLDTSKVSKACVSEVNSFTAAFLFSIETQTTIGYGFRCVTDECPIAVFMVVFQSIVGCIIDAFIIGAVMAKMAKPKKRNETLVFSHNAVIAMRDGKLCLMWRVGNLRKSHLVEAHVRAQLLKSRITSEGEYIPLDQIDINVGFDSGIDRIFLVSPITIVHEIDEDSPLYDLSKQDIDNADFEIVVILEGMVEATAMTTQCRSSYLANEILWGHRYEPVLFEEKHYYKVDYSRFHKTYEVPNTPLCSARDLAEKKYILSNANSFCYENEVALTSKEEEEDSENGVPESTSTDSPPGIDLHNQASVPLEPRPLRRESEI
On to `Cc1cccc2c1N(CCOc1ccccc1)C(=O)C2=O`, for which the B-score was -0.18.

In the case of `COc1ccc(C(O)(C2CCCCC2)C(CN2CCCC2)c2ccccc2)cc1` (centres undefined), the B-score is -6.33 (active).

On to `CCc1nnc(NS(=O)(=O)c2ccc(NC(=O)c3cccc(OC(F)(F)C(F)F)c3)cc2)s1`, for which the B-score was -0.69.

With `CN(Cc1ccccc1)CC(O)COc1ccc(CNCc2cc3ccccc3s2)cc1` (centres undefined), the B-score was -11.4 (active).

Turning to `OC(COc1ccc(Br)cc1)CN1CCCC1` (centres undefined), the B-score is -0.51.

As for `CCCCCN(C(=O)CCC(=O)OCCOc1ccc(OC)cc1)c1c(N)n(CCCC)c(=O)[nH]c1=O`, the B-score was 0.11.

Turning to `O=C(NCCc1c[nH]c2ccccc12)C1CCN(Cc2ccc(Br)cc2)CC1`, the B-score was -5.88 (active).

As for `CC12CN(Cc3ccccc3)CC(C)(CN(Cc3ccccc3)C1)C2=NO`, the B-score is -8.19 (active).

As for `Cc1cc(OCCN2CCCC2)cc(C(C)C)c1`, the B-score was -4.28 (active).

For `CC1CCN(C(=O)c2ccc3c(c2)NC(=O)CN3)CC1`, the B-score is -1.15.

As for `COc1ccc(Nc2cc(Cl)ccc2C(=O)O)cn1`, the B-score is 2.53.

`CN(C1CCS(=O)(=O)C1)S(=O)(=O)c1ccc2ccccc2c1` (centres undefined): the B-score was -2.88.

Take `CCn1c(Cc2cccs2)nnc1SCC(=O)c1ccc(C)cc1`: the B-score is -4.88 (active).

With `CC(=O)C12CC(C)=C(C)CC1CC1C3CCC4=CC(=O)CCC4(C)C3CCC12C` (centres undefined), the B-score is 0.6.

Turning to `COc1cccc(CNCc2ccc3c(c2)OCO3)c1`, the B-score was 0.44.

As for `COc1ccccc1CN(C)C(=O)c1cc2ccccc2o1`, the B-score was -0.72.

As to `CC(C)CN(C(=O)c1ccc2c(c1)OCO2)C1CCS(=O)(=O)C1` (centres undefined), the B-score is -2.25.

As to `CN(C)S(=O)(=O)c1ccc(N2CCCC2)c(C(=O)Nc2ccc(Br)cc2F)c1`, the B-score was -0.29.

Turning to `O=C(c1ccc(OC2CCN(C/C=C/c3ccc(F)cc3)CC2)cc1)N1CCCCC1`, the B-score is -2.2.

As for `CC1CC(=O)Nc2ccccc2N1S(=O)(=O)c1cccs1` (centres undefined), the B-score is -0.1.

Regarding `CN(/N=C/c1ccccc1)C(=S)c1ccccc1`, the B-score is 1.83.

Take `Cc1csc(NC(=O)c2ccc(C)s2)n1`: the B-score is 0.01.

As for `Cc1ccc(S(=O)(=O)c2ccc(Oc3ccccc3)cc2)cc1`, the B-score was 1.97.

`Cc1cc(=O)oc2cc(NC(=O)C(C)Oc3ccccc3)ccc12` (centres undefined): the B-score was 0.76.

For the compound `O=C(NC1CCN(Cc2ccccc2)CC1)c1c(F)cccc1F`, the B-score is 0.03.

On to `CCOC(=O)c1c(C)[nH]c(C)c1S(=O)(=O)NCCCc1ccco1`, for which the B-score was -4.22 (active).

Turning to `Cc1nnc(SCC(=O)N2CCN(c3ccccc3)CC2)n1-c1ccccc1`, the B-score is 0.71.

Take `FC(F)(F)c1ccc2c3n(nc2c1)CCN=C3c1ccc(Cl)cc1`: the B-score was 0.62.

`COc1ccnc2c1c(=O)n(Cc1cccc(F)c1)c(=O)n2C`: the B-score is 0.78.

With `COc1ccc(F)cc1S(=O)(=O)NCC(c1ccc2c(c1)OCO2)N1CCN(C)CC1` (centres undefined), the B-score was -0.39.

For the compound `Cc1cc(OCC(=O)N(C)c2c(N)n(Cc3ccccc3)c(=O)[nH]c2=O)c(C(C)C)cc1Cl`, the B-score is -0.39.

For the compound `COc1ccccc1CN1CCN(C(c2ccccc2)c2ccccc2)CC1`, the B-score is -0.07.

On to `O=C(NCC1CC1)c1onc(CSc2ccccc2)c1C(=O)NCC1CC1`, for which the B-score was -0.33.

For the compound `CCn1cc(CN2CCC(C(=O)Nc3cccc(-c4cccc(Cl)c4)c3)CC2)cn1`, the B-score is -6.62 (active).

Regarding `O=C(Cc1cccc2ccccc12)NCCC1=CCCCC1`, the B-score is -1.35.

Regarding `CCN(CC)CCn1cnc2c1c(=O)[nH]c(=O)n2Cc1ccccc1`, the B-score was 0.13.

With `CC(=O)Nc1cccc(C(=O)OCC(=O)Nc2nnc(-c3ccccc3)o2)c1`, the B-score was -2.17.

In the case of `O=S(=O)(Nc1cccc(-c2ccc(N3CCOCC3)nn2)c1)c1ccc(Cl)c(Cl)c1`, the B-score is 0.82.

Turning to `COc1ccc(-c2nnc(SCC(=O)Nc3cccnc3Cl)n2C)cc1`, the B-score was -1.29.

Regarding `O=C(CCC1CCCCC1)Nc1cc(C(F)(F)F)ccc1N1CCOCC1`, the B-score was -0.88.

In the case of `Cc1ccc(-c2csc(NC(=O)C3=COCCO3)n2)cc1C`, the B-score was 0.03.

For the compound `CCOc1ccc(C(C)=O)cc1COC(=O)CNC(=O)c1cccs1`, the B-score is -0.97.

In the case of `Cc1ccc2nc(NC(=O)CSc3nc(=O)n(CCCN(C)C)c4c3CCC4)sc2c1`, the B-score was -4.83 (active).

Turning to `Cc1ccc2c(C)c(C(=O)N3CCN(c4ccncc4)CC3)oc2c1C`, the B-score is -0.57.

`Cc1nc2ccc(C(=O)N(C)CC3CCCN(CCc4ccc(Cl)cc4)C3)cc2[nH]1` (centres undefined): the B-score is -1.32.

`COc1cccc(CN(C)CC(=O)Nc2ccccc2C(=O)Nc2ccccc2)c1`: the B-score is 0.2.

Regarding `O=C(NCC(c1ccco1)N1CCc2ccccc21)c1cccc(F)c1` (centres undefined), the B-score is -0.73.

`CCOc1ccc(NS(=O)(=O)c2ccc(C(=O)NC3CCN(Cc4ccccc4)CC3)cc2)cc1`: the B-score is -0.37.

As for `O=C(CSc1nnc(-c2cccnc2)n1Cc1ccco1)c1ccc(Cl)c(Cl)c1`, the B-score was -0.81.
